Assay results reported in PubChem BioAssay (Tox21).
Unmarked numbers belong to inactive results. Results filed as inconclusive are left out. Where a call stands in place of a potency, no number is given. Active and inactive are the calls of the source. Unless noted, calls follow the shape of the dose curve; as a rule, active = well fitted curve in the direction sought with a large enough effect in the repeat runs; inconclusive = weak or mixed curves; inactive = no such curve, though single readings can be large; an effect the other way counts as inactive or inconclusive. Where a SMILES comes first, the peptide text is derived from it. [ ]: non-standard residue; d: D form. pGlu = O=C1CC[C@@H](C(=O)O)N1

Assays:
[1] = biological target: Estrogen receptor (Homo sapiens) (UniProt P03372); experiment: qHTS assay to identify small molecule antagonists of the estrogen receptor alpha (ER-alpha) signaling pathway using the BG1 cell line in the presence of 0.1 nM 17-beta-estradiol (AID 1259244); also: nearly all actives have a fitted effect of over 50% in size
Chain of Estrogen receptor (Homo sapiens) (P03372 whole entry, looked up): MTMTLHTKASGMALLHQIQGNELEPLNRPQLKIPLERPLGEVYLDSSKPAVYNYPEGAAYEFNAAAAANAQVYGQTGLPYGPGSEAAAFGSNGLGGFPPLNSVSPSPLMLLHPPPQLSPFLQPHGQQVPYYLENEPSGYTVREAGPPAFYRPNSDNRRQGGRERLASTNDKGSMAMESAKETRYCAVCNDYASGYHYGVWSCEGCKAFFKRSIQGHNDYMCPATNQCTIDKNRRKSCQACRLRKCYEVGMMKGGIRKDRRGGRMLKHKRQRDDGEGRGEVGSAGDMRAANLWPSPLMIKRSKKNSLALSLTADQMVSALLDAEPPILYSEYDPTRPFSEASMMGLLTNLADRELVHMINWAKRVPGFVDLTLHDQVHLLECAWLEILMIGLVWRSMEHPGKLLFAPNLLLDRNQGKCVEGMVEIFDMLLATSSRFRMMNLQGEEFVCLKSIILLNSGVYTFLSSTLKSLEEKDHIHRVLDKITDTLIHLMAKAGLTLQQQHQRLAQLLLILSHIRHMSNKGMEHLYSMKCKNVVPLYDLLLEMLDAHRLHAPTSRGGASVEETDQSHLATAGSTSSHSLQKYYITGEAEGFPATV
Procedure, shortened: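 Luminescence after ONE-Glo (30 min, room temperature) measured ERE-luciferase activity in VM7Luc4E2 cells treated 22 h with compound and 0.1 nM final 17beta-estradiol as stimulator.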

[2] = qHTS assay to identify small molecule HDAC inhibitors (AID 1259364);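 also: wild-type HCT-116 cells with endogenous class I/II HDAC activity; top concentration of the series differs between compounds; nearly all actives have a fitted effect of over 45% in size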
Procedure, shortened: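 HCT-116 (wild type), 1,500 cells/well, overnight; compound 2 hr 37C 5% CO2; HDAC-Glo I/II reagent 30 min RT; luminescence readout.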

[3] = qHTS assay to identify small molecule HDAC inhibitors - cell viability counter screen (AID 1259365); also: series mostly up to about 92 µM; nearly all actives have a fitted effect of over 50% in size
Procedure, shortened: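 HCT-116 (wild type), 1,500 cells/well, overnight 37C/5% CO2; compound in DMSO 2hr; CellTiter-Glo 30min RT; luminescence read.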

[4] = qHTS assay to identify small molecule agonists of the sonic hedgehog signaling (Shh) pathway - cell viability counter screen (AID 1259366); also: nearly all actives have a fitted effect of over 50% in size; also: potency is read from the fitted curve at half-maximal effect
Procedure, shortened: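 CellTiter-Fluor fluorescence read-out, 1 hr at 37C, added after 23hr compound exposure. Cells: 3T3 Gli1-Luc, an NIH/3T3 clone with stably integrated Gli1-Luc reporter, plated 4hr before compound.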

[5] = qHTS assay to identify small molecule antagonists of the sonic hedgehog signaling (Shh) pathway - cell viability counter screen (AID 1259367); also: nearly all actives have a fitted effect of over 55% in size; also: potency is read from the fitted curve at half-maximal effect
Procedure, shortened: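 Viability was read by CellTiter-Fluor fluorescence in the same wells, reagent added 23 hr into compound treatment and incubated 1 hr at 37C. The 3T3 Gli1-Luc reporter cells (2,000/well) received conditioned medium after compound and ran 24 hr.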

[6] = qHTS assay to identify small molecule agonists of the sonic hedgehog signaling (Shh) pathway (AID 1259368; calls by dose curve;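 also: NIH/3T3-derived 3T3Gli1-Luc cells carrying a stable Gli1-driven firefly luciferase reporter; series mostly up to about 92 µM; nearly all actives have a fitted effect of over 15% in size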)
Procedure, shortened: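 Read-out: firefly luciferase luminescence from a Gli1 response element reporter stably integrated in NIH/3T3-derived 3T3Gli1-Luc cells, measured 30 min at room temperature after reagent addition. Compound exposure lasted 24 hr at 37 C, 5% CO2.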

[7] = biological target: Estrogen receptor beta (Homo sapiens) (UniProt Q92731); experiment: qHTS assay to identify small molecule agonists of the estrogen receptor beta (ER-beta) signaling pathway (AID 1259377; active = well fitted activation curve with a large enough effect in the signal ratio in the repeat runs, not every such curve was filed as active; the % refers to the signal ratio)
Chain of Estrogen receptor beta (Homo sapiens) (Q92731 whole entry, looked up): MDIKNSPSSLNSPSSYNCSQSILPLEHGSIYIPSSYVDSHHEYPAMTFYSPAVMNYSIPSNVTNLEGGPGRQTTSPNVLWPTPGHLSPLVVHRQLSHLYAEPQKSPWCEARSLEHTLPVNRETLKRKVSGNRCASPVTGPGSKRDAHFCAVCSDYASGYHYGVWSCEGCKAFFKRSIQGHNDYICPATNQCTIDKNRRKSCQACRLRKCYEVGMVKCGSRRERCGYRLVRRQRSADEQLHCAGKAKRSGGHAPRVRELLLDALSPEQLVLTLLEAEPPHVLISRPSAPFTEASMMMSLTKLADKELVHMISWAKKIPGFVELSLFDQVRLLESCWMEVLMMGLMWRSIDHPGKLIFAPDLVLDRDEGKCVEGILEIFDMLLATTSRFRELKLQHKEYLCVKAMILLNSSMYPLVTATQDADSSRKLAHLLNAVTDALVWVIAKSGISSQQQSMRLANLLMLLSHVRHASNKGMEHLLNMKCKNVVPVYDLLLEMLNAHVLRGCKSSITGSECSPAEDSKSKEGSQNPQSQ
Procedure, shortened: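 Beta-lactamase reporter readout: fluorescence of LiveBLAzer B/G FRET substrate after 2 h at room temperature, following 16 h compound treatment of ER-beta-UAS-bla HEK293T cells at 37C in 2% charcoal-stripped FBS medium.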

[8] = qHTS assay to identify small molecule antagonists of the sonic hedgehog signaling (Shh) pathway (AID 1259369; calls by dose curve; also: nearly all actives have a fitted effect of over 45% in size; also: potency is read from the fitted curve at half-maximal effect)
Procedure, shortened: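 Luminescence readout: firefly Luc under Gli1 response element in 3T3Gli1-Luc cells (NIH/3T3 clone). Antagonist mode, stimulation by conditioned medium; compound exposure 24hr at 37 C, 5% CO2.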

[9] = qHTS assay to identify small molecule phospholipidosis (PLD) inducers (AID 1259344; active = well fitted curve in the direction sought with a large enough effect; an effect the other way counts as inactive or inconclusive)
Procedure, shortened: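 Phospholipid accumulation was scored by imaging: fixed, Hoechst-counterstained HepG2 cells stained with LipidTOX Red after 24 h compound exposure at 37 C. Read-outs were pit count and pit intensity per well or per cell, with amiodarone and DMSO controls.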

CC1=NN(c2cc(S(=O)(=O)O)ccc2Cl)C(=O)C1N=Nc1ccccc1 (stereo not drawn)
outcome [1]: inactive
Potency [2]: inactive
outcome [3]: inactive
Potency [4]: 13.7 µM (active)
Potency [5]: 27.3 µM (active)
outcome [6]: inactive
Potency [7]: inactive

CCCCN1C=CN(C)C1
activity change, negative = inhibition [1]: 8.85% [at 19 µM]
activity change, negative = inhibition [2]: -8.42% [at 19 µM]
viability change, negative = cytotoxic [4]: 3.43% [at 19 µM]
viability change, negative = cytotoxic [5]: 0.731% [at 19 µM]
activity change [6]: 1.75% [at 18.9 µM]
activity change, negative = inhibition [8]: 0.745% [at 19 µM]

CCCCOC(=O)CCC(C)=O
outcome [1]: inactive
Potency [2]: inactive
Potency [4]: inactive
Potency [5]: inactive
outcome [6]: inactive

CN1C(C)(C)CC(O)CC1(C)C
outcome [1]: inactive
Potency [2]: inactive
outcome [3]: inactive
Potency [4]: inactive
Potency [5]: inactive
outcome [6]: inactive
Potency [8]: inactive
Potency [7]: inactive

CCNC(=O)[C@@H]1CCCN1C(=O)[C@H](CCCN=C(N)N)NC(=O)[C@H](CC(C)C)NC(=O)CNC(=O)[C@H](Cc1ccc(O)cc1)NC(=O)[C@H](CO)NC(=O)[C@H](Cc1c[nH]c2ccccc12)NC(=O)[C@H](Cc1cnc[nH]1)NC(=O)[C@@H]1CCC(=O)N1 ([pGlu]HWSYGLRP-NHEt)
outcome [1]: inactive
Potency [2]: inactive
Potency [4]: inactive
Potency [5]: inactive
outcome [6]: inactive
Potency [8]: inactive
Potency [7]: inactive

CN(C)CCCN(C)CCCN(C)C
outcome [1]: inactive
Potency [2]: inactive
outcome [3]: inactive
Potency [4]: inactive
Potency [5]: inactive
outcome [6]: inactive
Potency [8]: inactive
Potency [7]: inactive

CCCCc1nc(Cl)c(CO)n1Cc1ccc(-c2ccccc2-c2nn[nH]n2)cc1
outcome [9]: inactive
Potency [2]: inactive
outcome [3]: inactive
Potency [4]: inactive
Potency [5]: inactive
outcome [6]: inactive
Potency [8]: 0.596 µM (active)
Potency [7]: inactive

CC(C)[C@H]1CC[C@@H](C)CC1=O
Potency [2]: inactive
outcome [3]: inactive
Potency [4]: inactive
Potency [5]: inactive
outcome [6]: inactive
Potency [8]: inactive

CCCc1ncc(C[n+]2ccccc2C)c(N)n1
outcome [9]: inactive
Potency [2]: inactive
outcome [3]: inactive
Potency [4]: inactive
Potency [5]: inactive
outcome [6]: inactive
Potency [8]: inactive
Potency [7]: inactive

C[N+]1(CC2COC(c3ccccc3)(c3ccccc3)O2)CCCCC1 (stereo not drawn)
outcome [9]: inactive
activity change, negative = inhibition [2]: 0.669% [at 19 µM]
activity change, negative = cytotoxicity [3]: 0.214% [at 19 µM]
viability change, negative = cytotoxic [4]: 9.08% [at 19 µM]
viability change, negative = cytotoxic [5]: 14.2% [at 19 µM]
activity change [6]: 0.753% [at 18.9 µM]
activity change, negative = inhibition [8]: -10.9% [at 19 µM]

Nc1ccn([C@@H]2O[C@H](CO)[C@@H](O)C2O)c(=O)n1 (stereo partly drawn)
outcome [9]: inactive
Potency [2]: inactive
Potency [4]: inactive
Potency [5]: inactive
outcome [6]: inactive
Potency [8]: inactive

COc1cccc(OC)c1C(=O)N[C@@H]1C(=O)N2[C@@H]1SC(C)(C)[C@@H]2C(=O)O
outcome [9]: inactive
Potency [2]: inactive
outcome [3]: inactive
Potency [4]: inactive
Potency [5]: inactive
outcome [6]: inactive
Potency [8]: inactive

CC1=C(C/C=C(\C)CCC[C@H](C)CCC[C@H](C)CCCC(C)C)C(=O)c2ccccc2C1=O
outcome [9]: inactive
Potency [2]: inactive
outcome [3]: inactive
Potency [4]: inactive
Potency [5]: inactive
outcome [6]: inactive
Potency [8]: inactive
Potency [7]: inactive

C=C(C)C(=O)OCCOCCOCCOCCOC(=O)C(=C)C
Potency [2]: inactive
outcome [3]: inactive
Potency [4]: inactive
Potency [5]: inactive
outcome [6]: inactive
Potency [8]: inactive

CCC(C)(CN(C)C)OC(=O)c1ccccc1 (stereo not drawn)
outcome [9]: inactive
Potency [2]: inactive
outcome [3]: inactive
Potency [4]: inactive
Potency [5]: inactive
outcome [6]: inactive
Potency [8]: inactive
Potency [7]: inactive

Cc1c(N)c(=O)n(-c2ccccc2)n1C
outcome [9]: inactive
Potency [2]: inactive
outcome [3]: inactive
Potency [4]: inactive
Potency [5]: inactive
outcome [6]: inactive
Potency [8]: inactive

COc1cc(-c2ccc(=O)[nH]n2)ccc1OC(F)F
outcome [9]: inactive
Potency [2]: inactive
outcome [3]: inactive
Potency [4]: inactive
Potency [5]: inactive
outcome [6]: inactive
Potency [8]: inactive
Potency [7]: inactive

CC[N+](C)(CC)CCOC(=O)C1c2ccccc2Oc2ccccc21
outcome [9]: inactive
Potency [2]: inactive
outcome [3]: inactive
Potency [4]: inactive
Potency [5]: inactive
outcome [6]: inactive
Potency [8]: inactive

CC(=O)OCC(=O)[C@@]1(O)[C@H](C)C[C@H]2[C@@H]3CCC4=CC(=O)C=C[C@]4(C)[C@@]3(F)[C@@H](O)C[C@@]21C
outcome [9]: inactive
Potency [2]: inactive
outcome [3]: inactive
Potency [4]: inactive
Potency [5]: inactive
outcome [6]: inactive
Potency [8]: inactive
Potency [7]: inactive

CN(C)[C@@H]1C(=O)C(C(=O)NCN2CCCC2)=C(O)[C@@]2(O)C(=O)C3=C(O)c4c(O)cccc4[C@@](C)(O)C3C[C@@H]12 (stereo partly drawn)
outcome [9]: inactive
Potency [2]: inactive
outcome [3]: inactive
Potency [4]: inactive
Potency [5]: inactive
outcome [6]: inactive
Potency [8]: inactive
Potency [7]: inactive

NC(N)=NCCN1CCCCCCC1
outcome [9]: inactive
activity change, negative = inhibition [2]: -1.37% [at 0.349 µM]
activity change, negative = cytotoxicity [3]: -1.69% [at 0.349 µM]
viability change, negative = cytotoxic [4]: -1.53% [at 0.349 µM]
viability change, negative = cytotoxic [5]: 3.04% [at 0.349 µM]
activity change [6]: -0.0353% [at 0.349 µM]
activity change, negative = inhibition [8]: 18.5% [at 0.349 µM]

C[C@H]1[C@H](NC(=O)/C(=N/OC(C)(C)C(=O)O)c2csc(N)n2)C(=O)N1S(=O)(=O)O (stereo in doubt)
outcome [9]: inactive
Potency [2]: inactive
outcome [3]: inactive
Potency [4]: inactive
Potency [5]: inactive
outcome [6]: inactive
Potency [8]: inactive
Potency [7]: inactive

COc1c(N2CCNC(C)C2)c(F)cc2c(=O)c(C(=O)O)cn(C3CC3)c12 (stereo not drawn)
outcome [9]: inactive
Potency [2]: inactive
outcome [3]: inactive
Potency [4]: inactive
Potency [5]: inactive
outcome [6]: inactive
Potency [7]: inactive

CC(C)C[C@@H](N)C(=O)O
outcome [9]: inactive
activity change, negative = inhibition [2]: 7.66% [at 19 µM]
viability change, negative = cytotoxic [4]: -2.88% [at 19 µM]
viability change, negative = cytotoxic [5]: 1.81% [at 19 µM]
activity change [6]: -0.808% [at 18.9 µM]
activity change, negative = inhibition [8]: 18.9% [at 19 µM]

CC[N+](CC)(CC(=O)Nc1c(C)cccc1C)Cc1ccccc1 (tested in a mixture with another compound)
Potency [2]: inactive
outcome [3]: inactive
Potency [4]: inactive
Potency [5]: inactive
outcome [6]: inactive
Potency [8]: inactive

O=CN(CCO)CCO
Potency [2]: inactive
outcome [3]: inactive
Potency [4]: inactive
Potency [5]: inactive
outcome [6]: inactive
Potency [8]: inactive
